Reference: PubChem BioAssay (NCI)
Several values for one entry are separate records, joined by “and”; a condition that tells them apart may be missing. Equal entries are not always repeated. The panel holds about 83,000 compounds, 20% with a hit somewhere; the sample as a whole holds those more often.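 Negative percent growth values reflect cell death: -40 means 40% of the cells present at the start died, and -100 means all died.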 Activity calls are given as the source filed them. Rule for the calls: active = growth percent below 10; inactive = the rest.

Each compound was assayed on SNB-75 CNS (assay: NCI-60 one-dose screen, 48 h (100 = growth as untreated, 0 = no growth, -100 = all killed)). Conditions: 10 µM unless noted.
With `COc1ccc(/C(C#N)=C/c2ccccn2)cc1` the growth was 99.2% (inactive) and 105% (inactive).
In the case of `Nc1ccc(N=Nc2ccc(S(=O)(=O)O)cc2)cc1S(=O)(=O)O`, the growth is reported as 106% (inactive) and 81.6% (inactive).
`O=C1OC2(c3ccccc31)c1ccc(O)c(O)c1Oc1c2ccc(O)c1O` was tested, and the growth was 101% (inactive) and 88.3% (inactive).
`CCNC(=O)Nc1ccc(-c2nc3c(c(N4CCOC[C@@H]4C)n2)CCN(C2COC2)C3)cc1` was tested, and the growth was 22.9% (inactive) and -33.2% (active).
For `CC(C)Cc1ccc(C(C)C(=O)NCc2ccc(Cn3c(=O)sn(CCCCl)c3=O)cc2)cc1` (stereo unspecified), the growth was 105% (inactive) and -18% (active).
With `OCc1ccccn1` the growth was 74.5% (inactive).
`Cc1ccc2nc3c(nc2c1)-c1cccc2cccc-3c12` was tested, and the growth was 94.9% (inactive).
In the case of `CCN(CC)C(=O)c1cccnc1`, the growth is reported as 98.7% (inactive).
For `Oc1nc(NCCc2ccccc2)sc1/C=C1\C=Nc2ncccc21`, the growth was -13.3% (active) and -10.9% (active).
For `COc1cc2nc(N3CCN(C(=O)C4COc5ccccc5O4)CC3)nc(N)c2cc1OC` (stereo unspecified), the growth was 71.3% (inactive) and 76.9% (inactive) and 92.7% (inactive).
For `CC(C)CNC(=O)c1ccccc1C(=O)NC1(C(=O)NCC(C)C)CCCC1`, the growth was 87.9% (inactive) and 94.6% (inactive).
`CN(C)c1ccc(C(Cc2ccc3ccccc3n2)Cc2ccc3ccccc3n2)cc1` was tested, and the growth was 110% (inactive) and 88.5% (inactive).
With `NS(=O)(=O)c1cc2c(cc1Cl)NC(C(Cl)Cl)NS2(=O)=O` (stereo unspecified) the growth was 77.7% (inactive) and 114% (inactive).
With `c1ccc2c(CC3=NCCN3)cccc2c1` the growth was 92.9% (inactive) and 105% (inactive).
In the case of `Clc1ccc(NC(Nc2ccc(Cl)cc2)C(Cl)(Cl)Cl)cc1`, the growth is reported as 79.2% (inactive) and 105% (inactive).
For `CCOc1ccc2c(S(=O)(=O)O)cccc2c1[N+](=O)[O-]`, the growth was 85.7% (inactive) and 93.8% (inactive).
For `CCN(CC)CCCC(C)N(Cc1ccccc1)CC(O)c1ccc(Cl)cc1` (stereo unspecified), the growth was 109% (inactive) and 90.6% (inactive).
For `Nc1nc2ncc(CNc3ccc(C(=O)N[C@@H](CCc4nn[nH]n4)C(=O)O)cc3)nc2c(=O)[nH]1`, the growth was 87.4% (inactive) and 97.4% (inactive).
With `O=S1(=O)CC(Br)C(Br)C1` (stereo unspecified) the growth was 100% (inactive) and 88.8% (inactive).

These compounds were tested on SNB-19 CNS in the same assay as above. Conditions: 10 µM unless noted.
`COc1cc2c(c(OC)c1OC)-c1ccc(OC)c(=O)cc1[C@@H](NC(C)=O)CC2` was tested, and the growth was 39.5% (inactive) and 30.5% (inactive) and 19% (inactive).
In the case of `CCN(CC)CCCC(CNc1ccnc2cc(Cl)ccc12)c1ccc(Cl)cc1` (stereo unspecified), the growth is reported as 2.34% (active) and 92.4% (inactive).
`N#CCCOc1ccccc1` was tested, and the growth was 108% (inactive).
For `COc1ccc(/C(C#N)=C/c2ccccn2)cc1`, the growth was 97.9% (inactive) and 106% (inactive).
With `CCN(CC)C(=S)SSC(=S)N(CC)CC` the growth was 85.4% (inactive) and 97% (inactive).
In the case of `Nc1ccc(N=Nc2ccc(S(=O)(=O)O)cc2)cc1S(=O)(=O)O`, the growth is reported as 96.5% (inactive).
With `CCN(CC)CCOc1ccc2c(c1)C(=O)c1cc(OCCN(CC)CC)ccc1-2` the growth was 83.9% (inactive) and 75.7% (inactive).
With `O=C1OC2(c3ccccc31)c1ccc(O)c(O)c1Oc1c2ccc(O)c1O` the growth was 110% (inactive) and 108% (inactive).
`O=S(=O)(Nc1ccccc1)C1CCCCC1` was tested, and the growth was 101% (inactive) and 107% (inactive).
For `CCNC(=O)Nc1ccc(-c2nc3c(c(N4CCOC[C@@H]4C)n2)CCN(C2COC2)C3)cc1`, the growth was 59.2% (inactive) and 15.7% (inactive).
In the case of `CC(C)Cc1ccc(C(C)C(=O)NCc2ccc(Cn3c(=O)sn(CCCCl)c3=O)cc2)cc1` (stereo unspecified), the growth is reported as 91.2% (inactive) and 49.8% (inactive).
`OCc1ccccn1` was tested, and the growth was 109% (inactive).
In the case of `Nc1ncnc2c1ncn2C1CC(O)C(CO)O1` (stereo unspecified), the growth is reported as 107% (inactive) and 103% (inactive).
In the case of `CCCCCCCCCCCCCCCc1cc(O)ccc1N`, the growth is reported as 96.8% (inactive) and 118% (inactive).
For `Cc1ccc2nc3c(nc2c1)-c1cccc2cccc-3c12`, the growth was 100% (inactive).
For `O=[N+]([O-])c1ccc(/C=N\NC(=S)Nc2ccc(F)cc2)cc1`, the growth was 103% (inactive) and 93.5% (inactive).
With `CCN(CC)C(=O)c1cccnc1` the growth was 105% (inactive).
`Oc1nc(NCCc2ccccc2)sc1/C=C1\C=Nc2ncccc21` was tested, and the growth was 12.1% (inactive).
In the case of `COc1cc2nc(N3CCN(C(=O)C4COc5ccccc5O4)CC3)nc(N)c2cc1OC` (stereo unspecified), the growth is reported as 99.7% (inactive) and 96% (inactive) and 101% (inactive).
For `c1ccc2cc(C[n+]3ccn(Cc4ccc5ccccc5n4)c3)ccc2c1`, the growth was 13.3% (inactive) and 19.7% (inactive).
In the case of `COc1ccc(Cn2c(NCCN=C(N)N)nc(=O)n(Cc3ccc(F)cc3)c2=O)cc1`, the growth is reported as 77.6% (inactive) and 78.7% (inactive).
`O=C(N/N=C/c1cccc2ccccc12)C1CC1` was tested, and the growth was 98.8% (inactive) and 95.1% (inactive).
For `CC(C)CNC(=O)c1ccccc1C(=O)NC1(C(=O)NCC(C)C)CCCC1`, the growth was 105% (inactive) and 108% (inactive).
For `Cn1c(=O)n(-c2ccc(C(C)(C)C#N)cc2)c2c3cc(-c4cnc5ccccc5c4)ccc3ncc21`, the growth was 14.9% (inactive) and 14.7% (inactive).
In the case of `CN(C)c1ccc(C(Cc2ccc3ccccc3n2)Cc2ccc3ccccc3n2)cc1`, the growth is reported as 61% (inactive) and 89.3% (inactive).
In the case of `Cc1ccc(S(=O)(=O)Nc2ccc3cc([N+](=O)[O-])ccc3c2[N+](=O)[O-])cc1`, the growth is reported as 85.6% (inactive) and 96.2% (inactive).
With `NS(=O)(=O)c1cc2c(cc1Cl)NC(C(Cl)Cl)NS2(=O)=O` (stereo unspecified) the growth was 104% (inactive) and 105% (inactive).
In the case of `Nc1ccccc1Nc1ccccc1`, the growth is reported as 97.9% (inactive) and 105% (inactive).
In the case of `c1ccc2c(CC3=NCCN3)cccc2c1`, the growth is reported as 107% (inactive) and 104% (inactive).
With `Clc1ccc(NC(Nc2ccc(Cl)cc2)C(Cl)(Cl)Cl)cc1` the growth was 104% (inactive) and 112% (inactive).
With `CCOc1ccc2c(S(=O)(=O)O)cccc2c1[N+](=O)[O-]` the growth was 108% (inactive) and 112% (inactive).
With `CCN(CC)CCCC(C)N(Cc1ccccc1)CC(O)c1ccc(Cl)cc1` (stereo unspecified) the growth was 109% (inactive) and 107% (inactive).
With `Cn1cnc([N+](=O)[O-])c1Sc1ncnc2nc[nH]c12` the growth was 96.8% (inactive) and 110% (inactive).
`Nc1nc2ncc(CNc3ccc(C(=O)N[C@@H](CCc4nn[nH]n4)C(=O)O)cc3)nc2c(=O)[nH]1` was tested, and the growth was 107% (inactive) and 95.6% (inactive).
`Oc1c(Cl)cc(Cl)cc1Sc1cc(Cl)cc(Cl)c1O` was tested, and the growth was 43.4% (inactive) and -0.0882% (active) and 74.5% (inactive).
In the case of `O=S1(=O)CC(Br)C(Br)C1` (stereo unspecified), the growth is reported as 98.7% (inactive) and 97.2% (inactive).
`CN(C)c1ccc2nc3ccc(N)cc3[n+](-c3ccccc3)c2c1` was tested, and the growth was 12.3% (inactive) and 21.1% (inactive).
